# Laboratory results: PubChem BioAssay AID1159580 (chemical genetic matrix, 2015)
# Among all 5,500 compounds or so, about 2,000 (36%) were called active. Another 18% or so got no clear call; they are omitted. Some of the results follow. Values without a mark were called inactive. Rule as the data show it: active = normalized growth mostly below about 0.91 (no sharp cut-off); inconclusive = no clear call, values can overlap the other calls; inactive = mostly above about 0.92.
# Experiment: chemical genetic growth profiling, strain panel (AID 1159580);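 also: tested at 20 µM; growth read once vehicle control cultures reached saturation at 30 °C; 1 = growth at the plate median or of vehicle wells; lower values mean less growth of the strain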
# Settings: growth OD
compound,measurement,setting,value
COC(=O)[C@]1(C)CC[C@]2(C)CC[C@]3(C)C4=CC=C5C(=CC(=O)C(O)=C5C)[C@]4(C)CC[C@@]3(C)[C@@H]2C1,normalized growth,"S. cerevisiae deletion strains, locus YJR043C, strain POL32, active compounds read low",0.646 (active)
same,normalized growth,"S. cerevisiae deletion strains, locus YJR075W, strain HOC1, active compounds read low",0.794 (active)
same,normalized growth,"S. cerevisiae deletion strains, locus YKL009W, strain mrt4, active compounds read low",1.06
same,normalized growth,"S. cerevisiae deletion strains, locus YKL068W, active compounds read low",0.961
same,normalized growth,"S. cerevisiae deletion strains, locus YKL085W, strain MDH1 (second series), active compounds read low",1.01
same,normalized growth,"S. cerevisiae deletion strains, locus YKL085W, strain MDH1, active compounds read low",1.01
same,normalized growth,"S. cerevisiae deletion strains, locus YKL160W, strain elf1, active compounds read low",0.702 (active)
same,normalized growth,"S. cerevisiae deletion strains, locus YKL190W, strain CNB1, active compounds read low",0.712 (active)
same,normalized growth,"S. cerevisiae deletion strains, locus YKR001C, strain vps1, active compounds read low",0.793 (active)
same,normalized growth,"S. cerevisiae deletion strains, locus YKR026C, strain gcn3, active compounds read low",0.941
same,normalized growth,"S. cerevisiae deletion strains, locus YKR091W, strain srl3, active compounds read low",0.995
same,normalized growth,"S. cerevisiae deletion strains, locus YLL001W, strain dnm1, active compounds read low",0.729 (active)
same,normalized growth,"S. cerevisiae deletion strains, locus YLL026W, active compounds read low",0.887 (active)
same,normalized growth,"S. cerevisiae deletion strains, locus YLL041C, strain sdh2, active compounds read low",0.929
same,normalized growth,"S. cerevisiae deletion strains, locus YLR027C, strain aat2, active compounds read low",0.719 (active)
same,normalized growth,"S. cerevisiae deletion strains, locus YLR039C, strain RIC1, active compounds read low",0.406 (active)
same,normalized growth,"S. cerevisiae deletion strains, locus YLR058C, strain SHM2, active compounds read low",0.615 (active)
same,normalized growth,"S. cerevisiae deletion strains, locus YLR102C, strain apc9, active compounds read low",0.983
same,normalized growth,"S. cerevisiae deletion strains, locus YLR221C, strain rsa3, active compounds read low",0.752 (active)
same,normalized growth,"S. cerevisiae deletion strains, locus YLR258W, strain gsy2, active compounds read low",0.802 (active)
same,normalized growth,"S. cerevisiae deletion strains, locus YLR262C, strain YPT6 (second series), active compounds read low",0.394 (active)
same,normalized growth,"S. cerevisiae deletion strains, locus YLR262C, strain YPT6, active compounds read low",0.45 (active)
same,normalized growth,"S. cerevisiae deletion strains, locus YLR268W, strain sec22, active compounds read low",0.832 (active)
same,normalized growth,"S. cerevisiae deletion strains, locus YLR320W, strain mms22, active compounds read low",0.495 (active)
same,normalized growth,"S. cerevisiae deletion strains, locus YLR330W, strain CHS5, active compounds read low",0.64 (active)
same,normalized growth,"S. cerevisiae deletion strains, locus YLR342W, strain FKS1 (second series), active compounds read low",0.71 (active)
same,normalized growth,"S. cerevisiae deletion strains, locus YLR342W, strain FKS1, active compounds read low",0.59 (active)
same,normalized growth,"S. cerevisiae deletion strains, locus YLR357W, strain rsc2, active compounds read low",0.824 (active)
same,normalized growth,"S. cerevisiae deletion strains, locus YLR370C, strain arc18, active compounds read low",0.797 (active)
same,normalized growth,"S. cerevisiae deletion strains, locus YLR371W, strain rom2, active compounds read low",0.948
same,normalized growth,"S. cerevisiae deletion strains, locus YLR384C, strain iki3, active compounds read low",0.96
same,normalized growth,"S. cerevisiae deletion strains, locus YLR418C, strain cdc73, active compounds read low",0.383 (active)
same,normalized growth,"S. cerevisiae deletion strains, locus YML016C, strain PPZ1, active compounds read low",0.781 (active)
same,normalized growth,"S. cerevisiae deletion strains, locus YML032C, strain rad52, active compounds read low",0.873 (active)
same,normalized growth,"S. cerevisiae deletion strains, locus YML120C, strain ndi1, active compounds read low",0.819 (active)
same,normalized growth,"S. cerevisiae deletion strains, locus YML124C, strain tub3, active compounds read low",0.956
same,normalized growth,"S. cerevisiae deletion strains, locus YMR058W, strain fet3, active compounds read low",0.115 (active)
same,normalized growth,"S. cerevisiae deletion strains, locus YMR078C, strain ctf18, active compounds read low",0.934
same,normalized growth,"S. cerevisiae deletion strains, locus YMR125W, strain sto1, active compounds read low",0.812 (active)
same,normalized growth,"S. cerevisiae deletion strains, locus YMR205C, strain PFK2, active compounds read low",0.56 (active)
same,normalized growth,"S. cerevisiae deletion strains, locus YMR223W, strain ubp8, active compounds read low",0.85 (active)
same,normalized growth,"S. cerevisiae deletion strains, locus YMR231W, strain pep5, active compounds read low",0.863 (active)
same,normalized growth,"S. cerevisiae deletion strains, locus YMR263W, strain SAP30, active compounds read low",0.803 (active)
same,normalized growth,"S. cerevisiae deletion strains, locus YMR307W, strain GAS1, active compounds read low",0.65
same,normalized growth,"S. cerevisiae deletion strains, locus YNL067W, strain RPL9B, active compounds read low",0.803 (active)
same,normalized growth,"S. cerevisiae deletion strains, locus YNL071W, strain lat1, active compounds read low",0.347 (active)
same,normalized growth,"S. cerevisiae deletion strains, locus YNL128W, strain TEP1, active compounds read low",0.548 (active)
same,normalized growth,"S. cerevisiae deletion strains, locus YNL209W, strain ssb2, active compounds read low",0.454 (active)
same,normalized growth,"S. cerevisiae deletion strains, locus YNL233W, strain BNI4, active compounds read low",0.811 (active)
same,normalized growth,"S. cerevisiae deletion strains, locus YNL248C, strain rpa49, active compounds read low",0.887 (active)
same,normalized growth,"S. cerevisiae deletion strains, locus YNL250W, strain rad50, active compounds read low",0.934
same,normalized growth,"S. cerevisiae deletion strains, locus YNL271C, strain bni1, active compounds read low",0.894 (active)
same,normalized growth,"S. cerevisiae deletion strains, locus YNL298W, strain CLA4, active compounds read low",0.957
same,normalized growth,"S. cerevisiae deletion strains, locus YNL307C, strain MCK1, active compounds read low",0.754 (active)
same,normalized growth,"S. cerevisiae deletion strains, locus YNL322C, strain KRE1 (second series), active compounds read low",0.978
same,normalized growth,"S. cerevisiae deletion strains, locus YNL322C, strain KRE1, active compounds read low",0.772 (active)
same,normalized growth,"S. cerevisiae deletion strains, locus YNR049C, strain mso1, active compounds read low",0.878 (active)
same,normalized growth,"S. cerevisiae deletion strains, locus YNR052C, strain pop2, active compounds read low",0.888 (active)
same,normalized growth,"S. cerevisiae deletion strains, locus YOL006C, strain TOP1, active compounds read low",0.317 (active)
same,normalized growth,"S. cerevisiae deletion strains, locus YOL012C, strain htz1",0.412
same,normalized growth,"S. cerevisiae deletion strains, locus YOL147C, strain pex11, active compounds read low",0.91 (active)
same,normalized growth,"S. cerevisiae deletion strains, locus YOR001W, strain rrp6, active compounds read low",0.918
same,normalized growth,"S. cerevisiae deletion strains, locus YOR061W, strain CKA2, active compounds read low",0.744 (active)
same,normalized growth,"S. cerevisiae deletion strains, locus YOR069W, strain VPS5, active compounds read low",0.836 (active)
same,normalized growth,"S. cerevisiae deletion strains, locus YOR070C, strain gyp1, active compounds read low",0.678 (active)
same,normalized growth,"S. cerevisiae deletion strains, locus YOR080W, strain dia2, active compounds read low",0.757 (active)
same,normalized growth,"S. cerevisiae deletion strains, locus YOR083W, strain WHI5, active compounds read low",0.757 (active)
same,normalized growth,"S. cerevisiae deletion strains, locus YOR106W, strain vam3, active compounds read low",0.574 (active)
same,normalized growth,"S. cerevisiae deletion strains, locus YOR136W, strain idh2, active compounds read low",0.961
same,normalized growth,"S. cerevisiae deletion strains, locus YOR144C, strain elg1, active compounds read low",0.908 (active)
same,normalized growth,"S. cerevisiae deletion strains, locus YOR184W, strain ser1, active compounds read low",0.645 (active)
same,normalized growth,"S. cerevisiae deletion strains, locus YOR265W, strain rbl2, active compounds read low",0.747 (active)
same,normalized growth,"S. cerevisiae deletion strains, locus YOR270C, strain vph1, active compounds read low",0.472 (active)
same,normalized growth,"S. cerevisiae deletion strains, locus YOR290C, strain snf2, active compounds read low",0.515 (active)
same,normalized growth,"S. cerevisiae deletion strains, locus YOR316C, strain cot1, active compounds read low",0.962
same,normalized growth,"S. cerevisiae deletion strains, locus YPL051W, strain arl3, active compounds read low",0.448 (active)
same,normalized growth,"S. cerevisiae deletion strains, locus YPL078C, strain atp4, active compounds read low",0.65 (active)
same,normalized growth,"S. cerevisiae deletion strains, locus YPL106C, strain sse1, active compounds read low",0.854
same,normalized growth,"S. cerevisiae deletion strains, locus YPL240C, strain hsp82, active compounds read low",0.81 (active)
same,normalized growth,"S. cerevisiae deletion strains, locus YPL241C, strain CIN2, active compounds read low",0.898 (active)
same,normalized growth,"S. cerevisiae deletion strains, locus YPR119W, strain clb2, active compounds read low",0.957
same,normalized growth,"S. cerevisiae deletion strains, locus YPR141C, strain kar3, active compounds read low",0.943
same,normalized growth,"S. cerevisiae deletion strains, locus YPR163C, strain tif3, active compounds read low",0.888 (active)
same,normalized growth,"S. cerevisiae deletion strains, locus YPR167C, strain met16, active compounds read low",0.917 (active)
same,normalized growth,"S. cerevisiae deletion strains, strain wtn01, active compounds read low",0.894 (active)
same,normalized growth,"S. cerevisiae strains, strain wild type, active compounds read low",0.572 (active)
